The results in this text go back to ChEMBL document CHEMBL3433997, “St. Jude Leishmania screening dataset” (2016).

Structures are written as SMILES.

What all share (assay type): functional
Assay [1] has as its target Solute carrier family 2, facilitated glucose transporter member 1 (Homo sapiens) (UniProt P11166). Description: ST_JUDE_LEISH: Cytotoxicity at 2uM final concentration against transgenic Leishmania Mexicana promastigotes LmGLUT1 that are glucose transport deficient and complemented with the human glucose transporter GLUT1. Activity is measured by DNA content using SYBR green in vitro.

For assay [2], the target named is Hexose transporter 1 (Plasmodium falciparum) (UniProt O97467). Description: ST_JUDE_LEISH: Cytotoxicity at 2uM final concentration against transgenic Leishmania Mexicana promastigotes LmPfHT that are glucose transport deficient and complemented with the Plasmodium falciparum hexose transporter. Activity is measured by DNA content using SYBR green in vitro.
Assay [3] concerns the target Glucose transporter (Leishmania mexicana) (UniProt O61059). Description: ST_JUDE_LEISH: Cytotoxicity at 2uM final concentration against transgenic Leishmania Mexicana promastigotes LmGT2 that are glucose transport deficient and complemented with the L. Mexicana glucose transporter 2. Activity is measured by DNA content using SYBR green in vitro.

Sequence of Solute carrier family 2, facilitated glucose transporter member 1 (Homo sapiens) (P11166 whole entry): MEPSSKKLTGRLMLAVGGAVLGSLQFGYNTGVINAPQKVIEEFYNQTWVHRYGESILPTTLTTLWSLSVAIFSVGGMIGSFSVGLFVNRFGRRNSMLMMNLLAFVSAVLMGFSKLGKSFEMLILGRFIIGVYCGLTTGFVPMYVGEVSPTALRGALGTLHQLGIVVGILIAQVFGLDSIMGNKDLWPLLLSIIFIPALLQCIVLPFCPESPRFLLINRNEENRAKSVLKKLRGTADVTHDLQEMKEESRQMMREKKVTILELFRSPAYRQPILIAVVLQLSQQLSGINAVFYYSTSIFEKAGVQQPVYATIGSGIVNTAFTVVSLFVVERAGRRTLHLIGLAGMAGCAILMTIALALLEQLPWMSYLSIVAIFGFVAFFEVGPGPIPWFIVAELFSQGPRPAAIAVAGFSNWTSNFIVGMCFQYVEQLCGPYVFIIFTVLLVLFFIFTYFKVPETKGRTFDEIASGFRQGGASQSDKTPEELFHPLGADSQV

With `Cc1ccc(CNC(=O)c2cc3c(=O)n4ccccc4nc3n(CCCN3CCOCC3)c2=N)cc1`, the inhibition (in general, the relative decrease from the control value, in per cent) in assay [1] turned out to be 8.03%; in assay [2] it was 6.83%; in assay [3] it was 7.61%.
In the same order, the values of `CCCc1cc(OC)c(C[C@H]2c3cc(O)c(Cl)cc3CCN2C)cc1OC` are 0.24%, 1.13% and 1.4%.
In the same order, the values of `N#Cc1c(N)nc(SCC(=O)Nc2cc(C(F)(F)F)ccc2Cl)c(C#N)c1-c1cccs1` are 1.06%, 0.77% and 0.5%.
Turning to `O=C(Nc1ccc(C(=O)OCC(c2ccccc2)c2ccccc2)cc1)N[C@@H](Cc1ccc(O)cc1)C(=O)NC1CCN(Cc2ccc(O)cc2)C1` (stereo not given in full), the figures for the inhibition in assay [1], in assay [2] and in assay [3] were -0.47%, -1.74% and -3.39%, respectively.
As to `O=C1OC(c2cc3ccccc3n2S(=O)(=O)c2ccccc2)(c2cc3ccccc3n2S(=O)(=O)c2ccccc2)c2ccccc21`, the inhibition is 1.65% in assay [1], 1.8% in assay [2] and 2.01% in assay [3].
The like results for `NC(=O)c1ccccc1OCC(=O)Nc1cccc(-c2cccc(-c3nc4ccccc4[nH]3)c2)c1` were, in that order, 0.34%, 1.07% and -4.32%.
As to `NCCNc1ccc([N+](=O)[O-])cc1C(=O)Nc1cccc(C(F)(F)F)c1`, the inhibition in assay [1] is 3.02%; in assay [2], 3.19%; in assay [3] it was 3.98%.
In the same order, the values of `Cc1ccc(C2(CN3CCC(NC(=O)c4n[nH]cc4Cl)CC3)CCCCC2)cc1` are -1.34%, 0.31% and -0.37%.
Take `Cc1c(C)n(Cc2ccccc2)c2ncnc(OC3CCN(CC(=O)NCC4CC4)CC3)c12`: the inhibition in assay [1] was 1.84%; in assay [2], 0.12%; in assay [3], 0.21%.
In the same order, the values of `O=C(/C=C/c1ccc(-c2ccccc2)cc1)NCCCCCN1CCC(c2c[nH]c3ccccc23)CC1` are 0.3%, 4.35% and -1.76%.
In the same order, the values of `CN1CCCC(CN2CCN(Cc3cccc(-c4ccc(-c5nc6cc(F)ccc6[nH]5)cc4)c3)CC2)C1` (stereo not given) are 2.66%, 1.97% and 1.35%.
For the compound `O=C(Nc1ccc2nc3n(c(=O)c2c1)CCCCC3)C(=O)N1CCN(c2ccc(F)cc2)CC1`, the inhibition in assay [1] was found to be 7.33%; in assay [2], 9.84%; in assay [3] it was 7.95%.
The like results for `Cc1[nH]c(C)c(-c2ccc(Nc3ccc(C(F)(F)F)cn3)cc2)c(=O)c1Br` were, in that order, 2.7%, 5.96% and 3.17%.
For the compound `Cc1cccc2nc(-c3cccc(-c4cccc(NC(=O)c5c[nH]cn5)c4)c3)[nH]c12`, the results for the inhibition in assay [1], in assay [2] and in assay [3] were 1.5%, 0.24% and -1.05%, respectively.
In the same order, the values of `Fc1ccc(CNc2ncc(-c3ccsc3)c(-c3nccs3)n2)cc1` are 0.01%, 4.04% and 0.95%.
As for `O=C(Nc1cccc(C(F)(F)F)c1)Nc1cc(F)c(F)cc1Cl`, the results for the inhibition in assay [1], in assay [2] and in assay [3] were 1.86%, 1.72% and 2.36%, respectively.
In the case of `COc1cc(NC(=O)c2ccc3oc4ccccc4c3c2)ccc1OCCN1CCCCC1`, the inhibition was -0.45% in assay [1], 1.28% in assay [2] and 0.62% in assay [3].
In the same order, the values of `Cn1c(NCc2cc(F)cc3c2OCOC3)nc2cc(Nc3ccnc(Nc4cccc(CS(C)(=O)=O)c4)n3)ccc21` are -1.66%, 1.11% and 1.18%.
In the same order, the values of `Cn1c(=O)c2nc(-c3ccc(Cl)cc3)nnc2n(CCCC#N)c1=O` are 7.35%, 7.41% and 6.19%.
The like results for `O=C(CCc1c[nH]cn1)Nc1cccc(-c2ccc(-c3nc4cc(F)ccc4[nH]3)s2)c1` were, in that order, 10.2%, 7.95% and 9.84%.
On to `COc1cc2ncnc(Nc3ccc(OCc4ccccc4)c(C(F)(F)F)c3)c2cc1OC`, for which the inhibition came out at 1.67% in assay [1], 0.75% in assay [2] and 0.32% in assay [3].
As for `O=C(/C=C/c1cc([N+](=O)[O-])ccc1Cl)N1CCC(CCN2CCC(c3c[nH]c4ccccc34)CC2)CC1`, the inhibition in assay [1] stood at 2.1%; in assay [2], 3.61%; in assay [3], 0.76%.
The like results for `COc1cccc(CNC(=O)c2ccnc(-c3cccc(CN(C)C4CCN(C)CC4)c3)c2)c1` were, in that order, -0.04%, -0.18% and 1.78%.
In the same order, the values of `Cc1ccccc1C1CCN(c2ccc(NC(=O)c3ccc(Cl)nc3)cc2)CC1` are 3.34%, -3.74% and 3.84%.
The like results for `CCCN(c1ccc(O)c(CN2CCCCC2)c1)c1ccc([N+](=O)[O-])cn1` were, in that order, 1.28%, 0.61% and 1.09%.
Take `O=C(Nc1cccc(CN2CCCN(Cc3ccc4c(c3)OCO4)CC2)c1)c1ccc(-c2ccccc2)cc1`: the results for the inhibition in assay [1], in assay [2] and in assay [3] were 4.21%, 3.52% and 0.89%, respectively.
In the same order, the values of `Cc1cccc2nc(-c3ccc(-c4cccc(NC(=O)c5cccc(C(N)=O)c5)c4)cc3)[nH]c12` are 3.55%, 3.07% and 2.8%.
In the case of `O=C(Nc1ccc(Cl)cc1)Nc1ccc(-c2ccc(-c3nc4ccccc4[nH]3)cc2)cc1`, the inhibition is 2.4% in assay [1], 3.97% in assay [2] and 0.96% in assay [3].
Regarding `COc1ccc2nccc([C@@H](O)CN3CCC(NC(=O)Cc4cccc5c(Br)cccc45)CC3)c2c1`, the inhibition in assay [1] amounted to 14.1%; in assay [2], 9.54%; in assay [3] it was 10.9%.
In the same order, the values of `Nc1ncc(-c2ccc(F)c(Cl)c2)c(N)n1` are 1.16%, 4.76% and 1.32%.
In the same order, the values of `O=C(Nc1ccc(-c2ccc(-c3nc4ccccc4[nH]3)s2)cc1)c1ccncc1` are 12.7%, 8.04% and 5.66%.
Take `Cc1cc(OCC2CCN(c3ncc(C(=O)NC4CC4)cc3Cl)CC2)ccc1F`: the inhibition in assay [1] was 1.62%; in assay [2] it was 1.07%; in assay [3], -1.06%.
In the same order, the values of `CCOc1ccc2c(=NN=Cc3c4ccccc4cc4ccccc34)cc(C)[nH]c2c1` are 2.42%, 1.13% and 3.35%.
In the same order, the values of `CCN(CCCN1CCCCC1)c1nc(C)cc(Nc2ccc(Cl)cc2)n1` are 0.5%, -0.38% and 1.1%.
In the same order, the values of `COc1ccccc1C1CCN(C2CCC(NC(=O)/C=C/c3cc(C(F)(F)F)ccc3F)CC2)CC1` (stereo not given) are 2.98%, 2.36% and 3.14%.
On to `Cc1cc(N[C@@H](CC(C)C)C(=O)NCc2cccs2)nc(NCCc2cccs2)n1`, for which the inhibition was determined as 7.52% in assay [1], 5.28% in assay [2] and 3.84% in assay [3].
In the same order, the values of `CCOC(=O)c1cnc2cc(N3CCCC3)c(Cl)cc2c1OCC` are 1.28%, -0.81% and 0.52%.
For `Cc1cc(NC2CCN(CC3CCCCC3)C2)nc(Nc2ccc(Cl)cc2)n1` (stereo not given), the inhibition was 3.89% in assay [1], 3.7% in assay [2] and 2.63% in assay [3].
In the same order, the values of `Cc1noc(C)c1-c1ccc2c(Nc3ccc([N+](=O)[O-])cc3)c(C(N)=O)cnc2c1` are -0.67%, -0.09% and -0.76%.
The like results for `COCCn1c(Sc2ncnc3sccc23)nc2ccccc21` were, in that order, 0.98%, 2.13% and 1.8%.
As for `Fc1ccc2[nH]c3c(NCCCN4CCOCC4)ncnc3c2c1`, the results for the inhibition in assay [1], in assay [2] and in assay [3] were 1.79%, 0.7% and -0.69%, respectively.
In the same order, the values of `CCCCN(CCCC)CCC(O)C(=Cc1ccc(Cl)cc1Cl)c1ccc(C(F)(F)F)cc1N` (stereo not given) are -0.65%, 0.65% and 0.7%.
In the same order, the values of `c1ccc(CCNCc2ccc(-c3ccc(CNCc4ccc5c(c4)OCO5)cc3)nc2)cc1` are 2.48%, -1.05% and 1.81%.
The like results for `Cc1ccc(/C=C/C(=O)NCCCCCN2CCC(c3c[nH]c4ccccc34)CC2)cc1` were, in that order, 5.46%, 5.57% and 3.18%.
As to `Cc1cc(NCCc2ccccc2)nc(NC(=N)Nc2ccc(Cl)cc2)n1`, the inhibition is 0.08% in assay [1], 2.1% in assay [2] and -1.21% in assay [3].
In the same order, the values of `O=C(N[C@@H](Cc1ccccc1)CN1CCC(Oc2ccc(F)cc2)CC1)c1ccc(OCCCN2CCCCC2)cc1` are 30.5%, 10.5% and 13.4%.
The like results for `CCCCCCN1CCN(Cc2cccc(NC(=O)c3cc4ccccc4s3)c2)CC1` were, in that order, 2.76%, 2.43% and 2.42%.
In the same order, the values of `CS(=O)(=O)NCCCNCc1cccc(-c2csc(-c3nc4ccccc4[nH]3)c2)c1` are -0.84%, -0.51% and -0.84%.
Turning to `NCc1ccc(CNCc2cccc(-c3ccc(-c4nc5ccccc5[nH]4)cc3)c2)cc1`, the inhibition in assay [1] is 13.5%; in assay [2], 11.8%; in assay [3], 12.4%.
In the same order, the values of `O=C(NC1CC1)C1CCN(Cc2cc3ccccc3n2Cc2ccc(Cl)cc2)CC1` are -2.52%, -1.61% and -1.79%.
